For experiment [1], the target named is Rap guanine nucleotide exchange factor 3 (Homo sapiens) (UniProt O95398). In words: Confirmatory qHTS for agonist of cAMP-regulated guanine nucleotide exchange factor 3 (EPAC1) (AID 1645881).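 Note: EPAC1 catalysed release of BODIPY-GDP from Rap1B seen as fluorescence loss; 100% = effect of cAMP agonist control; nearly all actives have a fitted effect of over 75% in size.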 On the technique in general: qHTS replaces the single test concentration by a dilution series.
Rap guanine nucleotide exchange factor 3 (Homo sapiens), sequence (O95398 whole entry, looked up): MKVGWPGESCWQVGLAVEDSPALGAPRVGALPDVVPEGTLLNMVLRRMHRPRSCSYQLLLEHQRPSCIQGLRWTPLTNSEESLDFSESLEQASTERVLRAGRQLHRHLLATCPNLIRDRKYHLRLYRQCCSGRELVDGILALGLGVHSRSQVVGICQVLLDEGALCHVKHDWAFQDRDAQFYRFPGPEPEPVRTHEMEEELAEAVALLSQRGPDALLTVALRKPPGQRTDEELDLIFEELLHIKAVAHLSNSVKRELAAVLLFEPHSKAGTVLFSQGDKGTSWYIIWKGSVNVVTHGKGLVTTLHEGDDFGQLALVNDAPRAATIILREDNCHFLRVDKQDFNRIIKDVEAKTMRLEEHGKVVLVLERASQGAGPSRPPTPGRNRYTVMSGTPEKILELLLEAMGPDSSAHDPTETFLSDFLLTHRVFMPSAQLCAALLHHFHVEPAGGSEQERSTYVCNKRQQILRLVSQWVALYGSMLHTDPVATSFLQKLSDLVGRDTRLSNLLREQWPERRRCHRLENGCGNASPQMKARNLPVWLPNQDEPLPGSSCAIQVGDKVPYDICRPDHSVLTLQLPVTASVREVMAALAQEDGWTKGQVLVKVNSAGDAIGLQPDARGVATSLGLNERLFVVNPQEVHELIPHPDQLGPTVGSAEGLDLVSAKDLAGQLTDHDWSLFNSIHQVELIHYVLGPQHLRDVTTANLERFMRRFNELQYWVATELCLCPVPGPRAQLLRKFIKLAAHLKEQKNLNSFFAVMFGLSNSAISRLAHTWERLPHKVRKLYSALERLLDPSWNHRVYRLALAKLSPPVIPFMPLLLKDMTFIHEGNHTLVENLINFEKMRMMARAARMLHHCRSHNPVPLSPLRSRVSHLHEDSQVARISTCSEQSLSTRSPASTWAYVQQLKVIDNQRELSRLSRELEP
The target of experiment [2] is Rap guanine nucleotide exchange factor 4 (Homo sapiens) (UniProt Q8WZA2). In words: Confirmatory qHTS for antagonist of cAMP-regulated guanine nucleotide exchange factor 4 (EPAC2) (AID 1645885). For activity change, negative = inhibition: % is set by controls: 0 for no effect and ±100 for the full control effect. Note: nearly all actives have a fitted effect of over 25% in size. Note: potency is the fitted concentration of half-maximal effect.
Rap guanine nucleotide exchange factor 4 (Homo sapiens), sequence (Q8WZA2 whole entry, looked up): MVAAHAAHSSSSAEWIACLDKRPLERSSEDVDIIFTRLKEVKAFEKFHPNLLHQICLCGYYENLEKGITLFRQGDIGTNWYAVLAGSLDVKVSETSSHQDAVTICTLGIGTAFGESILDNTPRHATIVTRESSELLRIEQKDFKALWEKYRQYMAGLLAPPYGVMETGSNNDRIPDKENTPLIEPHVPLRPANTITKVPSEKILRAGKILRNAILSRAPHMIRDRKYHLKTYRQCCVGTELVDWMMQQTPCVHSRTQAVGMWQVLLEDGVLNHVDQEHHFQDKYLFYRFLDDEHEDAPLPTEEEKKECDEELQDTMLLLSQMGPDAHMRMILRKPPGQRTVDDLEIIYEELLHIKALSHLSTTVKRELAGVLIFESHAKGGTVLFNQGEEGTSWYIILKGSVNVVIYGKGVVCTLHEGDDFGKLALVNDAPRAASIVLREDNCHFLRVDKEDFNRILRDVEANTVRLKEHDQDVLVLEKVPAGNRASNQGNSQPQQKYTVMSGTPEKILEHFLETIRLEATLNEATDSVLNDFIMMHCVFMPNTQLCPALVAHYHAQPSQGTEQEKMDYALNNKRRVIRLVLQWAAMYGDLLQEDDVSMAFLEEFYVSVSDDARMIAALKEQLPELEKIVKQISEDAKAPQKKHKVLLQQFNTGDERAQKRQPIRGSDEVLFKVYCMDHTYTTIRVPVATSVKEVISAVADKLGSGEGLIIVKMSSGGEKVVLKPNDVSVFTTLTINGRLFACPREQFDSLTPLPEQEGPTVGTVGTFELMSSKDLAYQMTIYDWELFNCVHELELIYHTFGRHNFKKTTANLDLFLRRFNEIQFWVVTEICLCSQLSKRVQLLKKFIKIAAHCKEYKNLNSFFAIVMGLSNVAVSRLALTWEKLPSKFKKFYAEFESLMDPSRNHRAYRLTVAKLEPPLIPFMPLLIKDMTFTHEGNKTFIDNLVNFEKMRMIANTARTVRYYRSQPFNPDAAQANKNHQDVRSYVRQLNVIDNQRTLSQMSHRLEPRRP
Experiment [3] deals with Rap guanine nucleotide exchange factor 3 (Homo sapiens) (UniProt O95398). In words: Counterscreen qHTS for antagonist of cAMP-regulated guanine nucleotide exchange factor 3 (EPAC1) (AID 1645888).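 Note: fluorescence loss as bound BODIPY-GDP is released from Rap1B; % of control where 0% means no effect.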 In a few lines:
(§1)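 Rap1B–BODIPY-GDP (250 nM) with 50 uM GDP; compounds pin-transferred to 9.74 nM–152 uM final (activator) or from 7.32 nM upwards (inhibitor). Fluorescence Ex/Em 480/540 nm read at 5 and 30 min, then after adding cAMP or buffer, at room temperature.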
In general terms: The purpose of a counterscreen is to sort out artefacts and off-target activity.

Experiment [4] shares this target. In words: Counterscreen qHTS for agonist of cAMP-regulated guanine nucleotide exchange factor 3 (EPAC1) (AID 1645889). Note: nearly all actives have a fitted effect of over 40% in size. Note: potency is the fitted concentration of half-maximal effect. In short, it runs like this: as §1

Records with an inconclusive call do not appear. Values without a mark were called inactive. Activity calls are given as the source filed them. Calls come from the whole dose curve; as a rule, active = well fitted curve in the direction sought with a large enough effect; inconclusive = small, poorly fitted or top-dose-only effect, or another doubt; inactive = no such curve, though single readings can be large; an effect the other way counts as inactive or inconclusive.

Experimental findings from PubChem BioAssay (NCATS) are described below.

In the case of `CCCN1C(=O)c2[nH]nc(-c3ccc(F)cc3)c2C1c1ccc(O)c(OCC)c1` (stereo unspecified), the Potency entry in experiment [1], in experiment [2], in experiment [3] and in experiment [4] was “inactive” in each case.
In the case of `CC1=Nc2ccccc2/C1=C/c1sc(=N)n(-c2nccs2)c1O`, the Potency entry in experiment [1], in experiment [2] and in experiment [3] was “inactive” each time. In experiment [4], the Potency was 56.2 µM (active).
`O=[N+]([O-])c1cccc(S(=O)(=O)Nc2cccc(-c3ccc(N4CCCC4)nn3)c2)c1`: the Potency entry in experiment [1] and in experiment [3] was “inactive” each time. The outcome in experiment [2] was “inactive [at 12.7 µM]”.
In the case of `Cc1nc(N)sc1-c1csc(Nc2ncccn2)n1`, the Potency result in experiment [1], in experiment [2], in experiment [3] and in experiment [4] was “inactive” in each case.
In the case of `COC(=O)c1c(SC)nc2ccccc2c1OCc1ccccc1Cl`, the Potency result in experiment [1], in experiment [2], in experiment [3] and in experiment [4] was “inactive” in each case.
Regarding `COc1cccc2cc(/C(=N/O)c3ccccc3)oc12`, the Potency entry in experiment [1], in experiment [2] and in experiment [3] was “inactive” throughout.
Consider `COc1ccc(-c2ccc(C(=O)NC(C)C)c3occc23)c(C)c1`, for which the Potency result in experiment [1], in experiment [2] and in experiment [3] was “inactive” throughout.
On to `Cc1nc2ccccc2c2oc(C(=O)Nc3ccc4c(c3)OCCO4)cc12`, for which the Potency entry in experiment [1], in experiment [2] and in experiment [3] was “inactive” throughout.
As for `O=C1NNC(c2ccccc2)=N/C1=C\c1ccccc1Cl`, the Potency result in experiment [1], in experiment [2] and in experiment [3] was “inactive” each time.
As for `O=c1[nH]c(Nc2ccc(F)cc2)cc2ccccc12`, the Potency entry in experiment [1], in experiment [2] and in experiment [3] was “inactive” throughout.
In the case of `CC(=O)c1ccccc1NC(=O)COC(=O)CSCC(=O)Nc1cc(C)on1`, the Potency result in experiment [1], in experiment [2] and in experiment [3] was “inactive” throughout.
As for `Cc1nn(-c2ccccc2)c2nc(N)c(C#N)c(-c3ccc(O)c(O)c3)c12`, the Potency entry in experiment [1], in experiment [2] and in experiment [3] was “inactive” in each case.
With `CCOc1ccccc1C(=O)N1CCc2cc(OC)c(OC)cc2C1COc1ccc(OC)cc1` (stereo unspecified), the Potency result in experiment [1], in experiment [2] and in experiment [3] was “inactive” throughout.
On to `O=C(Nc1cccc(S(=O)(=O)NCc2ccco2)c1)c1cc(-c2ccccc2)nc2ccccc12`, for which the Potency entry in experiment [1], in experiment [2] and in experiment [3] was “inactive” each time.
On to `COc1ccc(NC(=O)COC(=O)CCCOc2ccc(Cl)cc2Cl)cc1Cl`, for which the Potency result in experiment [1], in experiment [3] and in experiment [4] was “inactive” throughout. Moreover, the Potency in experiment [2] is 6.01 µM (active).
With `CN(CC(=O)Nc1ccc(Cl)c(C(F)(F)F)c1)C(=O)c1ccc2c(c1)OCCO2`, the Potency entry in experiment [1], in experiment [2], in experiment [3] and in experiment [4] was “inactive” in each case.
Take `Cc1cccc(CNC(=O)c2ccc(-c3nc(CS(=O)(=O)c4ccccc4)c(C)o3)cc2)c1`: the Potency entry in experiment [1], in experiment [2] and in experiment [3] was “inactive” each time.
In the case of `COc1ccc(Cl)cc1C1CC(=O)Nc2cc3c(cc21)OCCO3` (stereo unspecified), the Potency entry in experiment [1], in experiment [2] and in experiment [3] was “inactive” in each case.
Turning to `Cc1cccc(C)c1Nc1c(-c2ccc(Cl)s2)nc2ncccn12`, the Potency entry in experiment [1], in experiment [2] and in experiment [3] was “inactive” throughout.
With `Nc1nc(CSc2ccc(Cl)cc2)nc(N2CCCCC2)n1`, the Potency result in experiment [1], in experiment [2] and in experiment [3] was “inactive” each time.
For `O=C(NCc1ccccc1F)c1ccc(CN2CC(=O)N3CCCCC3C2=O)cc1` (stereo unspecified), the Potency entry in experiment [1], in experiment [2] and in experiment [3] was “inactive” in each case.
Regarding `CCn1c(SCC(=O)c2ccc(O)c(O)c2)nnc1-c1ccccc1OC`, the Potency entry in experiment [1] and in experiment [3] was “inactive” throughout. The Potency in experiment [2] was 9.53 µM (active).
Take `CC1=CC(C)(C)N2C(=O)C(=Nc3ccc(O)cc3)c3cccc1c32`: the Potency result in experiment [1], in experiment [2], in experiment [3] and in experiment [4] was “inactive” in each case.
In the case of `Cc1cc(C)c2c(CN3CCCC3)cc(=O)oc2c1`, the Potency entry in experiment [1], in experiment [2] and in experiment [3] was “inactive” throughout.
With `COc1ccccc1/C=C(/C(=O)OCC(=O)Nc1ccc(N(C)C)cc1)c1ccccc1`, the Potency entry in experiment [1], in experiment [3] and in experiment [4] was “inactive” in each case. Besides, the Potency in experiment [2] is 5.36 µM (active).
As for `COC(=O)c1ccc(OCC2c3cc(OC)c(OC)cc3CCN2C(=O)c2ccc(OC)cc2)cc1` (stereo unspecified), the Potency result in experiment [1], in experiment [2] and in experiment [3] was “inactive” each time.
Take `Cc1cc(N(CCO)Cc2ccccc2)n2nc(-c3ccc(C(C)(C)C)cc3)nc2n1`: the Potency entry in experiment [1], in experiment [2], in experiment [3] and in experiment [4] was “inactive” in each case.
Consider `Cn1cccc1/C=C1\SC(=S)N(NC(=O)c2cccc(Cl)c2)C1=O`, for which the Potency entry in experiment [1], in experiment [2], in experiment [3] and in experiment [4] was “inactive” in each case.
With `O=S(=O)(c1cccc2ccccc12)N1CCCCC1`, the Potency entry in experiment [1], in experiment [3] and in experiment [4] was “inactive” in each case. Further, the Potency in experiment [2] was 21.3 µM (active).
On to `CC(=O)Nc1ccc(Nc2nnc(-c3ccc(O)cc3)c3ccccc23)cc1`, for which the Potency result in experiment [1], in experiment [2] and in experiment [3] was “inactive” each time.
Turning to `Cc1csc2nc(-c3cccc(NC(=O)c4cccc(F)c4)c3)cn12`, the Potency result in experiment [1], in experiment [2] and in experiment [3] was “inactive” each time.
With `O=C(Nc1ccc(-c2cn3ccccc3n2)cc1)c1cccs1`, the Potency result in experiment [1], in experiment [2] and in experiment [3] was “inactive” each time.
Regarding `N#C/C(=C\c1ccc(-c2ccccc2C(=O)O)o1)c1nc2ccccc2[nH]1`, the Potency result in experiment [1] and in experiment [3] was “inactive” in each case. Besides, the outcome in experiment [2] was “inactive [at 12.7 µM]”.
For `Cc1ccc(SCC(=O)Nc2ccccc2N2CCOCC2)cc1`, the Potency entry in experiment [1], in experiment [2], in experiment [3] and in experiment [4] was “inactive” in each case.
In the case of `Cc1nc2c(C(=O)NCc3ccccc3Cl)c[nH]n2c(=O)c1Cc1cccc(Cl)c1`, the Potency entry in experiment [1], in experiment [2], in experiment [3] and in experiment [4] was “inactive” throughout.
Regarding `Cc1nc([N+](=O)[O-])c(Br)n1Cc1ccc(Cl)c(Cl)c1`, the Potency result in experiment [1] and in experiment [3] was “inactive” in each case.
As to `Cc1cccc(Cn2nnc3c(=O)[nH]c(C4CCCN(C(=O)c5ccc(C(C)(C)C)cc5)C4)nc32)c1` (stereo unspecified), the Potency result in experiment [1] and in experiment [4] was “inactive” each time. Further, in experiment [2], the outcome was “inactive [at 12.7 µM]”.
For `CC(=O)Nc1ccc(S(=O)(=O)N2CCN(c3cc(C)ccc3C)CC2)cc1`, the Potency result in experiment [1] and in experiment [3] was “inactive” each time.
`N#Cc1c(N)c(C#N)c(-c2ccc(O)cc2)c2c1CCCC2`: the Potency entry in experiment [1] and in experiment [3] was “inactive” each time.
With `S=C(Nc1ccc2nsnc2c1)N1CCCCC1`, the Potency result in experiment [1] and in experiment [3] was “inactive” in each case.
`CC(C)(C)c1cc(NCCCn2ccnc2)n2ncc(-c3ccccc3)c2n1`: the Potency result in experiment [1], in experiment [2] and in experiment [4] was “inactive” throughout.
On to `Cc1ccc(C2CC2/C(=N/O)c2ccc(F)cc2)cc1` (stereo unspecified), for which the Potency entry in experiment [1] and in experiment [4] was “inactive” each time. The Potency in experiment [2] was 37.9 µM (active).
Consider `CC(=O)NC(c1cccc(F)c1)c1nc(/C=C/c2ccccc2)cs1` (stereo unspecified), for which the Potency result in experiment [1] and in experiment [3] was “inactive” each time.
In the case of `CN(Nc1cccc(Cl)c1)c1cccc(Cl)c1`, the Potency result in experiment [1] and in experiment [3] was “inactive” in each case.
On to `Cn1cc(/C=C/c2cc[n+](C)cc2)c2cc(F)ccc21`, for which the Potency entry in experiment [1], in experiment [2], in experiment [3] and in experiment [4] was “inactive” each time.
For `COc1ccc(/C=C2\SC(=S)N(CCC(=O)N3CCCCC3CCO)C2=O)cc1` (stereo unspecified), the Potency result in experiment [1], in experiment [2], in experiment [3] and in experiment [4] was “inactive” in each case.
Take `O=C(O)c1cccc(Cn2c(Cl)c(/C=N/NC(=O)c3cc4ccccc4cc3O)sc2=O)c1`: the Potency entry in experiment [1] and in experiment [3] was “inactive” throughout.
Turning to `COC(=O)c1ccc2nc(-c3cccc(Br)c3)c(Cc3ccccc3)n2c1`, the Potency entry in experiment [1] and in experiment [3] was “inactive” each time.
Consider `COc1ccc(C=C(C(C)=O)C(=O)c2ccccc2)cc1`, for which the Potency entry in experiment [1] and in experiment [3] was “inactive” in each case.
As for `COC(=O)CN(c1nc(C)c(Br)c(OC)n1)S(=O)(=O)c1ccccc1`, the Potency entry in experiment [1] and in experiment [3] was “inactive” throughout.
For the compound `CCOc1ccc(C2C3=C(CCCC3=O)Nc3ccc4ncccc4c32)cc1` (stereo unspecified), the Potency entry in experiment [1] was “inactive”. The activity change, negative = inhibition in experiment [3] was -12.5% [at 30.8 µM].
With `COc1ccc(OC)c(NC(=O)CSc2nccn2-c2cc(C)cc(C)c2)c1`, the Potency result in experiment [1], in experiment [2], in experiment [3] and in experiment [4] was “inactive” throughout.
Consider `Clc1ccc(CSc2nnc(-c3ccccn3)n2Cc2ccco2)cc1Cl`, for which the Potency result in experiment [1] and in experiment [3] was “inactive” each time.
As to `O=C1OC(Cc2ccccc2)(c2ccccc2)c2ccccc21` (stereo unspecified), the Potency entry in experiment [1], in experiment [2], in experiment [3] and in experiment [4] was “inactive” throughout.
As to `Cc1ccc2sc(N(CCCN(C)C)C(=O)c3nc4ccccc4s3)nc2c1C`, the Potency result in experiment [1] and in experiment [3] was “inactive” each time.
With `Cc1ccc2c(c1)OC(=O)CC2c1ccccc1` (stereo unspecified), the Potency entry in experiment [1] and in experiment [3] was “inactive” each time.
Regarding `Cc1nc(NC(=O)c2c(-c3ccccc3)c(-c3ccccc3)nn(C)c2=O)sc1C`, the Potency entry in experiment [1], in experiment [2], in experiment [3] and in experiment [4] was “inactive” each time.
Consider `CCc1nnc(NS(=O)(=O)c2ccc(NC(=O)C(c3ccccc3)c3ccccc3)cc2)s1`, for which the Potency entry in experiment [1] and in experiment [3] was “inactive” in each case.
Take `Cc1ccccc1OCC(=O)Nc1ccc(C(=O)OCc2cc(=O)n3c(C)csc3n2)cc1`: the Potency entry in experiment [1], in experiment [2], in experiment [3] and in experiment [4] was “inactive” throughout.
As for `CN(CC(=O)Nc1cccc(F)c1)C(=O)/C=C/c1cc(Br)ccc1OC(F)F`, the Potency result in experiment [1] and in experiment [3] was “inactive” throughout.
Turning to `C/C(=N\N(Cc1ccccc1)c1ccccc1)c1cccnc1`, the Potency result in experiment [1] and in experiment [3] was “inactive” in each case.
Regarding `CC(C)C(NC(=O)C1CC(=O)N(Cc2ccccc2)C1)c1nc2ccccc2[nH]1` (stereo unspecified), the Potency entry in experiment [1], in experiment [2], in experiment [3] and in experiment [4] was “inactive” each time.
As for `O=C1Nc2ccccc2/C1=N\N=C\c1ccc(O)c(O)c1`, the Potency entry in experiment [1] and in experiment [3] was “inactive” throughout.
